Assay [1] can be described thus: qHTS assay for small molecule agonists of the p53 signaling pathway (AID 651631; calls by dose curve; further: nearly all actives have a fitted effect of over 15% in size). The procedure, abridged:
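Stably transfected HCT-116 cells (beta-lactamase behind p53 response elements) get compounds after a 5 h settling period; 16 h later at 37 °C, FRET substrate is loaded and fluorescence read after 2 h.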

Assay [2] can be described thus: qHTS assay for small molecules that induce genotoxicity in human embryonic kidney cells expressing luciferase-tagged ATAD5 (AID 651632). Further: nearly all actives have a fitted effect of over 15% in size. The procedure, abridged:
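HEK293T cells carrying luciferase-tagged ATAD5 were given compound or DMSO vehicle and incubated 16 hr at 37C, 5% CO2. Luciferase activity was read after 30 min at room temperature with Amplite; a rise signals genotoxic stress.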

Assay [3] can be described thus: qHTS assay for small molecule agonists of the p53 signaling pathway - cell viability (AID 651633; calls by dose curve;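 further: p53RE-bla HCT reporter cells with a stable beta-lactamase p53 reporter; series mostly up to about 83 µM; nearly all actives have a fitted effect of over 30% in size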). The essentials:
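Viability counter-read: CellTiter-Glo luminescence (30 min, room temperature) in the same p53RE-bla plates. These plates had been exposed to compounds for 16 h at 37 C.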

Assay [4] is described as follows: qHTS assay for small molecules that induce genotoxicity in human embryonic kidney cells expressing luciferase-tagged ATAD5 - cell viability (AID 651634; calls by dose curve; further: nearly all actives have a fitted effect of over 25% in size). The essentials: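 HEK293T cells carrying luciferase-tagged ATAD5, 2,000 cells/well, exposed to compound for 15.5 hr at 37C. Viability read as live-cell protease activity by CellTiter-Fluor fluorescence after 30 min at 37C.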

Assay [5] can be described thus: qHTS assay for small molecule disruptors of the mitochondrial membrane potential - cell viability (AID 720634; calls by dose curve;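 further: human HepG2 liver cancer cells; series mostly up to about 83 µM; nearly all actives have a fitted effect of over 20% in size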). The essentials: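 HepG2 cells, 2,000 per well, attached overnight, then treated 1 hr at 37 C, 5% CO2. Viability read as ATP by CellTiter-Glo luminescence after 30 min at room temperature. Read in the same wells as the m-MPI membrane-potential dye assay.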

A short description of assay [6]: qHTS assay for small molecule disruptors of the mitochondrial membrane potential (AID 720635). Further: potency means the concentration at half of the fitted maximal effect. The essentials: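 Mitochondrial membrane potential tracked with Mito-MPS dye, red aggregates (ex 540/em 590 nm) against green monomers (ex 490/em 535 nm). Compound treatment 1 hr at 37C, dye 30 min in HepG2.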
A short description of assay [7]: qHTS assay to test for compound auto fluorescence at 590 nm (red) in HepG2 cells (AID 720674). The procedure, abridged:
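We screened compounds on adherent HepG2 cells, incubating them for an hour at 37 C in 5% CO2 before reading emission at 590 nm under 540 nm excitation; values reflect equivalence to Rose Bengal sodium fluorescence.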

Assay [8] in a line: qHTS assay to test for compound auto fluorescence at 460 nm (blue) in HEK293 cells (AID 720678). The essentials: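 HEK293, 2,000 cells/well, 10% dialyzed FBS; attach 4-5 hr 37C; pin compound or DMSO; o/n 37C/5% CO2; fluorescence 405/460 nm; triamterene-equivalent units.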
A short description of assay [9]: qHTS assay to test for compound auto fluorescence at 590 nm (red) in HEK293 cells (AID 720679). The essentials:
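Intensity at 540nm excitation and 590nm emission is reported as Rose Bengal sodium-equivalent autofluorescence. Measurements followed overnight exposure (37C, 5% CO2) of HEK293 cells, 2,000 per well, to 23 nL compound.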

Assay [10] is described as follows: qHTS assay to test for compound auto fluorescence at 460 nm (blue) in HEK293 cell free culture (AID 720681). The procedure, abridged:
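Blue fluorescence (Ex 405/Em 460 nm, triamterene-equivalent) was read immediately after pin transfer of compound or DMSO into medium (DMEM, 10% FBS) without cells.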

The nature of assay [11]: qHTS assay to test for compound auto fluorescence at 535 nm (green) in HEK293 cell free culture (AID 720682). The procedure, abridged: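 Using fluorescein as calibrant, autofluorescence was quantified at 485/535 nm in cell-free DMEM containing 10% FBS after pintool addition of compound or vehicle.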
Assay [12] can be described thus: qHTS assay to test for compound auto fluorescence at 590 nm (red) in HEK293 cell free culture (AID 720683). The essentials: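 Red-channel autofluorescence of compounds in culture medium (DMEM, 10% FBS), no cells, measured at 540/590 nm. Rose Bengal sodium is the reference fluorophore for equivalence.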
A short description of assay [13]: qHTS assay to test for compound auto fluorescence at 460 nm (blue) in HepG2 cell free culture (AID 720685). The essentials: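 Compound (23 nL) or DMSO pinned into cell-free MEM with 10% FBS; blue fluorescence read at 405/460 nm excitation/emission, expressed as auto-fluorescence equivalency to triamterene.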
Assay [14] in a line: qHTS assay to test for compound auto fluorescence at 535 nm (green) in HepG2 cell free culture (AID 720686).
A short description of assay [15]: qHTS assay to test for compound auto fluorescence at 460 nm (blue) in HepG2 cells (AID 720687). The essentials:
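Blue-channel autofluorescence (Ex/Em 405/460 nm, triamterene-equivalent) was measured after 1 hr compound exposure at 37 C, 5% CO2. Cells were HepG2, plated overnight at 37 C in MEM plus 10% FBS.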

For assay [16], the target named is Glucocorticoid receptor (Homo sapiens) (UniProt P04150). The assay is described as follows: qHTS assay to identify small molecule agonists of the glucocorticoid receptor (GR) signaling pathway (AID 720691; active means well fitted activation curve with a large enough effect in the signal ratio in the repeat runs, not every such curve was filed as active; the % refers to the signal ratio). The procedure, abridged: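 GR-bla HeLa cells carrying a GRE-driven beta-lactamase reporter, exposed to compounds for 18 h at 37 C. Reporter activation read as fluorescence after 2 h with LiveBLAzer B/G FRET substrate at room temperature.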

Assay [17] shares this target. The assay is described as follows: qHTS assay to identify small molecule antagonists of the glucocorticoid receptor (GR) signaling pathway (AID 720692; active means well fitted inhibition curve with a large enough effect in the signal ratio in the repeat runs, not every such curve was filed as active; the % refers to the signal ratio). The procedure, abridged:
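GR-bla HeLa cells carrying a GRE-driven beta-lactamase reporter received compound after 4 h plating, then dexamethasone (5 nM final). After 18 h at 37C, the FRET substrate was loaded for 2 h at room temperature and fluorescence read.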

Assay [18] can be described thus: qHTS assay to test for compound auto fluorescence at 535 nm (green) in HepG2 cells (AID 720675).
A short description of assay [19]: qHTS assay to test for compound auto fluorescence at 535 nm (green) in HEK293 cells (AID 720680).
Assay [20] is described as follows: qHTS assay to test for compound auto fluorescence at 590 nm (red) in HepG2 cell free culture (AID 720684). The procedure, abridged: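 Plate contents were MEM with 10% FBS plus test compound or DMSO, no cells. Fluorescence was recorded with 540 nm excitation and 590 nm emission.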

Values joined by “and” are separate entries in the source; they are usually repeats but may differ in a detail not shown here. Equal values may be shown once. Results filed as inconclusive are left out. Active and inactive are the calls of the source. Unless noted, the call rests on the fitted dose curve; in most records, active means well fitted curve in the direction sought with a large enough effect in the repeat runs; inconclusive means weak or mixed curves; inactive means no such curve, though single readings can be large; an effect the other way counts as inactive or inconclusive.

Sequence of Glucocorticoid receptor (Homo sapiens) (P04150 whole entry, looked up): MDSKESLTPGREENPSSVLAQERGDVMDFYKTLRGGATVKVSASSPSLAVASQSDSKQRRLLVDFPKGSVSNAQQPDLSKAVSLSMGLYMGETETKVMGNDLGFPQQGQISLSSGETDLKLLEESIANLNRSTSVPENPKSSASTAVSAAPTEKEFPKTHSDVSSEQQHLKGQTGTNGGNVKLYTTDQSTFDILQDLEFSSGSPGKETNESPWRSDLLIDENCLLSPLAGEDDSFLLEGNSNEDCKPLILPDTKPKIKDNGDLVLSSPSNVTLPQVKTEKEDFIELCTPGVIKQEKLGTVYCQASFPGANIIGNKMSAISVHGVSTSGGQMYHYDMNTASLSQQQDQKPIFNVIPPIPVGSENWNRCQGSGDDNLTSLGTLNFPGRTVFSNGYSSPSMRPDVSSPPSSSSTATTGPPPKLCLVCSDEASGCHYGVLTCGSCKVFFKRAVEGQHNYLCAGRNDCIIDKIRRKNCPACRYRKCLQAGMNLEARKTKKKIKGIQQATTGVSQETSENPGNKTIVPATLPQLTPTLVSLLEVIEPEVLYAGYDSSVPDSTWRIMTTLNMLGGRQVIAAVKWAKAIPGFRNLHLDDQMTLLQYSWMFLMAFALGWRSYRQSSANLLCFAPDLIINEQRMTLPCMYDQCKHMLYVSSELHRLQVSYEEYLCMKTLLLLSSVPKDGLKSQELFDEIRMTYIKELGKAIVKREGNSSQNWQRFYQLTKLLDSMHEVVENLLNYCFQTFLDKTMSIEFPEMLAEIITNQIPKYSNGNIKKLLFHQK

Consider `CNC(=O)Oc1ccccc1OC(C)C`, for which the outcome in assay [1], in assay [2], in assay [3], in [4], in assay [7] and in assay [8] was inactive. For the same molecule, the molecule was called inactive in assay [9], in [10], in [11], in assay [12], in assay [13] and in assay [14]. Further, the molecule was classed as inactive in assay [15] and in [16]. Moreover, the Potency entry in [5], in [6] and in assay [17] was “inactive” in each case.

As for `CCCN(CCC)N=O`, the outcome in [1], in assay [2], in assay [4], in assay [7], in assay [18] and in [8] was inactive. Further, the outcome in [9], in [19], in assay [10], in [11], in assay [12] and in assay [20] was inactive. In addition, the call in assay [13], in assay [14], in assay [15] and in [16] was inactive. For the same molecule, the Potency result in assay [5], in assay [6] and in [17] was “inactive” throughout.

Take `O=c1[nH]c2ccccc2c(=O)o1`: the molecule was classed as inactive in assay [1], in assay [2], in assay [4], in [7], in assay [18] and in assay [8]. Further, the molecule was classed as inactive in [9], in assay [19], in assay [10], in assay [11], in assay [12] and in assay [20]. For the same molecule, the result in assay [13], in assay [14], in [15] and in assay [16] was inactive. Besides, the Potency entry in [5], in assay [6] and in [17] was “inactive” throughout.

With `CN(C)N=O`, the result in assay [1], in [2], in [4], in [7], in [18] and in assay [8] was inactive. The outcome in [9], in assay [10], in assay [11], in assay [12], in [13] and in assay [14] was inactive. The outcome in assay [15] and in [16] was inactive. Also, the Potency result in assay [5], in assay [6] and in assay [17] was “inactive” throughout.

For `Cc1cc(Cl)ccc1O`, the outcome in [1], in [2], in assay [4], in assay [7], in assay [18] and in [8] was inactive. For the same molecule, the call in [9], in assay [10], in assay [11], in assay [12], in [20] and in assay [13] was inactive. In addition, the molecule was classed as inactive in [14], in assay [15] and in [16]. The Potency entry in assay [5] and in [17] was “inactive” in each case. In addition, the Potency in assay [6] was 42 µM (active) and 54.5 µM (active).

For the molecule `CC(Oc1ccc(Cl)cc1Cl)C(=O)O` (stereo not drawn), the outcome in [1], in assay [2], in assay [3], in [4], in assay [7] and in assay [8] was inactive. Further, the call in assay [9], in [19], in [10], in [11], in assay [12] and in assay [13] was inactive. Moreover, the outcome in [14], in assay [15] and in assay [16] was inactive. Further, the Potency result in assay [17] is “inactive”.

As for `Cn1cc(-c2ccccc2)c(=O)c(-c2cccc(C(F)(F)F)c2)c1`, the molecule was called inactive in assay [1], in assay [2], in assay [4], in assay [7], in assay [18] and in [8]. In addition, the outcome in assay [9], in [19], in assay [10], in assay [11], in assay [12] and in assay [13] was inactive. The result in [14], in assay [15] and in [16] was inactive. In addition, the Potency result in assay [5], in assay [6] and in [17] was “inactive” throughout.

Turning to `Cc1cc(-c2cc(C)c(N)c(C)c2)cc(C)c1N`, the outcome in [1], in assay [2], in assay [4], in assay [7], in assay [18] and in assay [8] was inactive. For the same molecule, the result in assay [9], in assay [19], in assay [10], in [11], in assay [12] and in [20] was inactive. In addition, the molecule was classed as inactive in [13], in assay [14], in assay [15] and in assay [16]. In assay [5], the Potency entry was “inactive”.

For `C=CC(N)=O`, the call in assay [1], in assay [3], in assay [7], in assay [18], in [8] and in assay [9] was inactive. The molecule was called inactive in [10], in assay [11], in assay [12], in assay [13], in assay [14] and in assay [15]. For the same molecule, the molecule was classed as inactive in [16]. Further, the Potency result in assay [5], in assay [6] and in [17] was “inactive” throughout.

Take `CCOP(=S)(OCC)SCCSCC`: the molecule was called inactive in [1], in assay [2], in assay [4], in assay [7], in assay [8] and in assay [9]. For the same molecule, the call in assay [10], in assay [11], in [12], in [20], in assay [13] and in assay [14] was inactive. Moreover, the molecule was classed as inactive in assay [15] and in [16]. Further, the Potency entry in assay [5] and in assay [17] was “inactive” throughout.

Consider `O=S(=O)(c1ccc(Cl)cc1)c1cc(Cl)c(Cl)cc1Cl`, for which the molecule was called inactive in [2], in [4], in assay [7], in assay [8], in [9] and in [19]. The molecule was called inactive in assay [10], in [11], in assay [12], in assay [13], in assay [14] and in assay [15]. In addition, the molecule was called inactive in [16]. Moreover, the Potency entry in [5] is “inactive”. The Potency in assay [6] is 12.2 µM (active) and 13.7 µM (active).

These data come from PubChem BioAssay (Tox21).
